The nature of assay [1]: resazurin metabolic signal in HepG2 cells – cell-based, resazurin fluorescence, 24 h, PK04 Diversity Set, profiling panel (AID 1172). The settings on record: HepG2 viability, higher = more signal. (In general: Alamar Blue is a resazurin reagent that responds to reducing activity.)
Assay [2] is described as follows: budding yeast growth changes without added modifier – OD600, strain BY4716, 24 h, basal condition, primary screen (AID 1173). To be noted: S. cerevisiae BY4716 growth, OD600, 24 h; higher = more signal, called active from +8 up or from −8 down.
The nature of assay [3]: viability profiling in MM1S myeloma cells – cell-based, resazurin fluorescence, basal, 24 h, PK04 Diversity Set, profiling panel (AID 1174).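 Also: MM1S multiple myeloma cell line.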 The settings on record: higher = more signal, called active from +8 up or from −8 down.
Assay [4] concerns the target Dihydroorotate dehydrogenase (quinone), mitochondrial (Plasmodium falciparum (isolate 3D7)) (UniProt Q08210). The assay can be described thus: inhibition of P. falciparum DHODH – biochemical, C-terminal His tag, absorbance 600 nm, primary screen (AID 1175).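 Also: recombinant parasite enzyme with a five histidine tag at its C terminus.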 To be noted: PfDHODH enzyme, DCIP absorbance 600 nm; higher = more signal, called active from +8 up or from −8 down.

Assay [5] can be described thus: inhibition of PAO1 biofilm formation – strain PAO1, LB-PBS medium, absorbance 600 nm, primary screen (AID 1176). The settings on record: P. aeruginosa PAO1 growth/biofilm, A600, 12 h; higher = more signal.
Assay [6] is described as follows: growth modulation of vineyard yeast isolate – strain RM11-1a, OD600, basal, 24 h, primary screen (AID 1177).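 Also: cultures grown under basal conditions with no added stressor.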 To be noted: S. cerevisiae RM11-1a growth, OD600, 24 h; higher = more signal, called active from +8 up or from −8 down.
The nature of assay [7]: growth of efflux-deficient E. coli DRC39 – strain DRC39, OD650, 24 h, E. coli filamentation inducers, primary screen (AID 1178).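 Also: growth measured as culture turbidity by optical density at 650 nm.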 To be noted: E. coli DRC39 acrAB, higher = more signal, called active from +8 up or from −8 down.
The nature of assay [8]: growth of efflux-deficient E. coli DRC39 – strain DRC39, OD650, 48 h, E. coli filamentation inducers, primary screen (AID 1179).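 Also: screen aims at cell division blockers that make cells filament.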 The settings on record: E. coli DRC39 delta-acrAB growth, higher = more signal, called active from +8 up or from −8 down.
Assay [9] can be described thus: viability profiling in RPMI8226 myeloma cells – cell-based, resazurin fluorescence, basal, 24 h, PK04 Diversity Set, profiling panel (AID 1180).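 Also: RPMI8826 multiple myeloma cell line at 5000 cells per well.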 The settings on record: higher = more signal.
Assay [10] deals with E3 ubiquitin-protein ligase XIAP (Homo sapiens) (UniProt P98170). The assay can be described thus: small molecules binding XIAP protein – biophysical, small-molecule microarray, fluorescence 635 nm, primary screen (AID 1181).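 Also: score merges 667 nm emission and signal to noise over triplicate slides.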 The settings on record: higher = more signal.
Assay [11] concerns XIP peptide (Xip251-270) binding. The assay can be described thus: XIP fragment 251-270 binding compounds – biochemical, small-molecule microarray, fluorescence 635/667 nm, 0.1 µg/mL protein, primary screen (AID 1182). The settings on record: fluorescent protein binding, 635 nm, higher = more signal, called active from +8 up or from −8 down.
For another assay, the system named is XIP peptide (Xip251-270). The assay can be described thus: compounds binding XIP fragment 251-270 – biochemical, small-molecule microarray, fluorescence 635/667 nm, 0.5 µg/mL protein, primary screen (AID 1183). To be noted: fluorescence 635 nm, higher = more signal.
The nature of assay [12]: blood-stage malaria parasite viability loss – strain 3D7, DAPI fluorescence, 100 nL, primary screen (AID 1184).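 Also: parasites grown inside human red blood cells in medium with human serum.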 The settings on record: P. falciparum 3D7 growth, 3 d, higher = more signal.
Assay [13] addresses Homeobox protein Hox-A13 (Mus musculus) (UniProt Q62424). The assay can be described thus: disruptors of Hoxa13 oligonucleotide interaction – biochemical, fluorescence polarization, labeled oligonucleotide, primary screen (AID 1185). To be noted: Hoxa13:DNA binding, 15 min, higher = more signal, called active from +8 up or from −8 down. In general terms: In fluorescence polarisation assays a small probe gives low polarisation when free and higher when bound to something large.

Assay [14] can be described thus: blockers of DNA damage checkpoint Chk1 activation – imaging, HeLa, hydroxyurea, phospho-Chk1 antibody, percent positive cells, primary screen (AID 1186). The settings on record: hydroxyurea-induced phospho-Chk1 immunofluorescence imaging, higher = more signal.
A short description of assay [15]: blockers of DNA damage checkpoint Chk1 activation – imaging, HeLa, hydroxyurea, phospho-Chk1 nuclear intensity, primary screen (AID 1187). The settings on record: hydroxyurea-induced phospho-Chk1 immunofluorescence imaging, higher = more signal.

“And” between values parts separate entries of the source, which are not always exact repeats. Identical values can stand only once. The source made the active and inactive calls. Unless noted, no rule for the calls is given here.

Here are results for 7 compounds from PubChem BioAssay.

Chain of Homeobox protein Hox-A13 (Mus musculus) (Q62424 whole entry, looked up): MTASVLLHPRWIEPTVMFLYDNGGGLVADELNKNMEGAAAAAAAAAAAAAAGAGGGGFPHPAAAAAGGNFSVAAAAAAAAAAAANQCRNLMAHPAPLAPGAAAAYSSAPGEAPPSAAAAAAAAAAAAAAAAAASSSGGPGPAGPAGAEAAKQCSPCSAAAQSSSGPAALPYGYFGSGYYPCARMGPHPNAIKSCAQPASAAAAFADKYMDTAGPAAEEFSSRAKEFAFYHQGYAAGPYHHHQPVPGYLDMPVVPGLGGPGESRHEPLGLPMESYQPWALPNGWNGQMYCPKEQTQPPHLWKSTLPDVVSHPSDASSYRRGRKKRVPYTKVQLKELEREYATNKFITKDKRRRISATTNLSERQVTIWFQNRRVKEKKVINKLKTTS
Chain of E3 ubiquitin-protein ligase XIAP (Homo sapiens) (P98170 whole entry, looked up, the tested form may be a part): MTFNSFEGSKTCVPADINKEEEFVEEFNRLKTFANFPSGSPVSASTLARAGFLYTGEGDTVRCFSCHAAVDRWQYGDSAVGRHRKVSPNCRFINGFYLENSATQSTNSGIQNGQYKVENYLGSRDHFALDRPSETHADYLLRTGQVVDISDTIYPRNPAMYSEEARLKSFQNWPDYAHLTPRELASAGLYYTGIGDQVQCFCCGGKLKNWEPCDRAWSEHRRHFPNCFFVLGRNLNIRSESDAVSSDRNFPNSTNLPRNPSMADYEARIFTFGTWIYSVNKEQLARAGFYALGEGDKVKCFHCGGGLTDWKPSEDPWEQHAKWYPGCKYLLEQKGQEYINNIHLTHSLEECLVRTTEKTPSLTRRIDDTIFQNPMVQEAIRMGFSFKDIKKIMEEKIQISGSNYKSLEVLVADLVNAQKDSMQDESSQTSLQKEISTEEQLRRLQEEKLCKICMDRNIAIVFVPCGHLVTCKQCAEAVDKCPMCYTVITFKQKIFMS
Chain of Dihydroorotate dehydrogenase (quinone), mitochondrial (Plasmodium falciparum (isolate 3D7)) (Q08210 whole entry, looked up): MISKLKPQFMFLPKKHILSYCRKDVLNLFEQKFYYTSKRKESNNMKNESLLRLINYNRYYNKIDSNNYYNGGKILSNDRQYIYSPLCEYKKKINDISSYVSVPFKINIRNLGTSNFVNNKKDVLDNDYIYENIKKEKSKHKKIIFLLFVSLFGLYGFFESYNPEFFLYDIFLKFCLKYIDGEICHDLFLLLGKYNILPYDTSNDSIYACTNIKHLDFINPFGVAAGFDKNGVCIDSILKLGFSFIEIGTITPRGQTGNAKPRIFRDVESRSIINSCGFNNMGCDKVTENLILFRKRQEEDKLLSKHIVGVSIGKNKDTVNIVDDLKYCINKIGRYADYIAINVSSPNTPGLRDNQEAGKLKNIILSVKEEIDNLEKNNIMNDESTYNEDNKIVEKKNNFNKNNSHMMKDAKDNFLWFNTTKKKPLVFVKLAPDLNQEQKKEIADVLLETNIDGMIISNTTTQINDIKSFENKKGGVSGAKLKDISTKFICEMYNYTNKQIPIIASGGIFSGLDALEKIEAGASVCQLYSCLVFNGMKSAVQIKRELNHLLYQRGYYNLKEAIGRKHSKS

`COC(=O)C1=C(C)N(Cc2ccccc2)[C@]23O[C@](C(=O)OC)(C(=O)N2[C@@H]1c1ccccc1)[C@@H](c1ccccc1)[C@@H]3C(=O)c1ccccc1`: the z-score in assay [1] was 1.07 and 0.475; in [2] it was -1.84 (inactive) and -0.926 (inactive); in assay [3], 0.876 (inactive) and 0.459 (inactive); in assay [5] it was -0.0933 (inactive); in assay [6] it was -1.37 (inactive) and -0.224 (inactive); in assay [7] it was -0.603 (inactive) and 0.788 (inactive). Further, the z-score in assay [8] is -0.263 (inactive) and 0.547 (inactive); in [9], 0.56 and 0.48; in [12] it was -0.362 and 0.318; in assay [13] it was -0.11 (inactive) and -0.0833 (inactive). Moreover, the composite z-score in assay [4] was 0.78 (inactive) and 0.324 (inactive); in assay [10], -0.209 and 0.0264; in [11] it was 0.114 (inactive) and 0.416 (inactive); in the assay with XIP peptide (Xip251-270), -0.0935 and 0.0333.

`CC(CO)N1C(=O)[C@@H]2C3C(=O)OCCC=C[C@H]3OC23C=CCN(C(C)(C)C)C(=O)[C@@H]13` (some centres undefined): the z-score in assay [1] was -0.0539 and 0.0517; in assay [2], 1.97 (inactive) and -0.0328 (inactive); in assay [3], -1.28 (inactive) and -0.719 (inactive); in [5] it was -0.317 (inactive) and 0.329 (inactive); in [6], 1.01 (inactive) and -1.12 (inactive); in [7] it was -0.57 (inactive) and -0.149 (inactive). The z-score in assay [8] is -0.672 (inactive) and -0.246 (inactive); in assay [9], -0.896 and -0.817; in [12] it was 0.35 and 0.567; in [13], -5.55 (inactive) and -5.92 (inactive); in assay [14], 0.545 (inactive) and -0.0027 (inactive); in assay [15] it was -0.0537 (inactive) and -0.28 (inactive). In addition, the composite z-score in [4] was -7.96 (inactive) and -3.06 (inactive); in assay [10], -0.157 and 0.517; in assay [11], -0.516 (inactive) and 0.463 (inactive); with XIP peptide (Xip251-270), -0.947 and -0.179.

In the case of `O=C1[C@H]2[C@H]3[C@H](O)[C@H](O)CC(=NOCc4ccccc4)[C@H]3CC[C@H]2C(=O)N1Cc1ccccc1`, the z-score in [1] was 0.447; in [2], -2.68 (inactive); in assay [3] it was 1.58 (inactive); in assay [5], 0.106 (inactive); in assay [6], -2.13 (inactive); in assay [7] it was 0.323 (inactive). Also, the z-score in [8] is -0.777 (inactive); in [9], 0.719; in assay [12] it was -1.76; in assay [13] it was -1.09 (inactive). Also, the composite z-score was -2.59 (inactive) in assay [4], -0.13 in assay [10], -0.0784 (inactive) in [11] and 0.0748 with XIP peptide (Xip251-270).

`COCn1c2ccccc2c2nnc(C(C)=O)nc21`: the z-score is -0.159 and -0.565 in [1]; -1.93 (inactive) and -2 (inactive) in assay [2]; -0.0104 (inactive) and 0.0255 (inactive) in assay [3]; -0.907 (inactive) and -0.576 (inactive) in assay [5]; 0.204 (inactive) and -0.16 (inactive) in [6]; -1.12 (inactive) and -1.17 (inactive) in assay [7]. In addition, the z-score is -1.07 (inactive) and -1.34 (inactive) in [8]; -0.261 and -0.35 in assay [9]; -1.12 and -1.29 in assay [12]; 0.732 (inactive) and 0.896 (inactive) in [13]. For the same compound, the composite z-score in [4] is -2.39 (inactive) and -2.01 (inactive); in assay [10], -0.0095 and -0.065; in assay [11] it was -0.0478 (inactive) and 0.199 (inactive); in the assay on XIP peptide (Xip251-270), -0.392 and -0.333.

With `CC(C)CCN1CCc2nc(-c3ccccc3)c3c(c2C1)CO[C@@H](C)C3`, the z-score in assay [1] was -0.123; in [2], -1.08 (inactive); in [3], -0.0881 (inactive); in [5], -0.188 (inactive); in [6], 0.396 (inactive); in assay [7] it was 0.66 (inactive). In addition, the z-score in [8] is 0.0602 (inactive); in assay [9], 0.129; in assay [12] it was 1.77; in assay [13], -3.47 (inactive). For the same compound, the composite z-score in [4] was -0.363 (inactive); in assay [10], 0.201; in assay [11], 0.105 (inactive); with XIP peptide (Xip251-270) it was 0.563.

Turning to `C=CCN(C(=O)C(c1cccs1)N(C(=O)/C=C\C(=O)O)c1c(Cl)cccc1CO)c1ccc(OC)cc1` (centres undefined), the z-score in assay [1] is 0.154 and -2.56; in [2], -2.07 (inactive) and -1.37 (inactive); in assay [3], 1.02 (inactive) and -0.0953 (inactive); in assay [5], -0.18 (inactive); in assay [6], -0.736 (inactive) and 0.0288 (inactive); in assay [7], 0.976 (inactive) and 0.515 (inactive). The z-score in assay [8] was 1.11 (inactive) and 0.57 (inactive); in assay [9], 0.509 and -0.0282; in assay [12], 0.734 and 1.62; in assay [13] it was 0.171 (inactive) and -1.67 (inactive); in [14] it was -0.0464 (inactive) and 0.245 (inactive); in [15] it was 0.0355 (inactive) and 0.636 (inactive). The composite z-score was -5.76 (inactive) and -2.28 (inactive) in assay [4]; 0.0264 and -0.0795 in assay [10]; 0.861 (inactive) and 0.113 (inactive) in assay [11]; -0.457 and -1.04 with XIP peptide (Xip251-270).

As for `CC(CO)N1C(=O)[C@@H]2C3C(=O)OCCC=C[C@H]3OC23C=CCN(c2ccc(Cl)cc2)C(=O)[C@@H]13` (some centres undefined), the z-score in assay [1] was -0.445 and 0.702; in assay [2] it was 0.604 (inactive) and -0.219 (inactive); in assay [3], -0.0472 (inactive) and -0.544 (inactive); in [5], -0.497 (inactive) and -0.167 (inactive); in assay [6], 1.43 (inactive) and -0.727 (inactive); in [7], 0.519 (inactive) and -0.342 (inactive). The z-score in assay [8] was 0.399 (inactive) and -0.538 (inactive); in assay [9], 0.23 and -0.131; in assay [12], -0.764 and -0.187; in assay [13], -3.34 (inactive) and -6.16 (inactive); in assay [14], 0.537 (inactive) and -0.0281 (inactive); in assay [15] it was 0.654 (inactive) and 0.0058 (inactive). In addition, the composite z-score in assay [4] is -1.16 (inactive) and -1.13 (inactive); in assay [10] it was 0.269 and -0.0172; in assay [11], 0.291 (inactive) and 0.137 (inactive); with XIP peptide (Xip251-270), -0.784 and 0.213.
